Measurements as given in PubChem BioAssay.
Potency and affinity values are given separately. Inconclusive results are not listed. Activity calls are given as the source filed them. Unless noted, no rule for the calls is given here.

Key:
[1] = RMG-1 ovarian cancer cell viability loss – cherry-pick, dose response (AID 687029;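 active = signal drop whose fitted half-maximal concentration is at most twice the top valid dose, in every test run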;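 also: cells exposed to compound for 96 hours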)
[2] = CMV-driven luciferase expression suppression in HEK293 – cell-based, luminescence, dry powder, counter-screen for Pax8 inhibitor project, dose response (AID 743020;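 active = signal-lowering compounds whose fitted half-maximal concentration is at or below twice the top tested dose in every run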;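 also: HEK293 cells stably expressing the CMV luciferase reporter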)
[3] = general cell-killing toxicity readout – plate reader, dry powder samples, cytotoxicity control for PAX8 inhibitor project, dose response (AID 743021)

Measured: outcome

Cc1ccc(S(=O)(=O)NCc2ccc(C(=O)N3CCN(c4ccc([N+](=O)[O-])cc4)CC3)cc2)cc1
inactive: all assays above

CC(/C=C1\SC(=O)N(CC(=O)Nc2ccc(O)cc2)C1=O)=C\c1ccccc1
inactive: all assays above

CCOc1ccc(C(=O)C(CN2CCOCC2)c2ccccc2)cc1 (stereo not drawn)
inactive: all assays above

CN=c1scc(-c2cccs2)n1/N=C/c1ccccc1O
inactive: all assays above

N#Cc1ccc(-c2ccc([C@@H]3[C@@H]4CN(S(=O)(=O)c5ccc(-c6ccccc6)cc5)C[C@H]3N4)cc2)cc1
inactive: all assays above

CCOc1ccc2c(c1)C(C)=CC(C)(C)N2S(=O)(=O)c1ccc(NC(C)=O)cc1
inactive: all assays above

O=C(Nc1ccc(Cl)cc1)/C(=C/c1cccc(O)c1)c1nc2ccccc2s1
inactive: all assays above

COc1ccc(C(=O)CN2C(=O)c3ccccc3S2(=O)=O)cc1
inactive: all assays above

Cc1cccc(CS(=O)(=O)c2ncc(Cl)c(C(=O)Nc3ccc(F)cc3)n2)c1
inactive: all assays above

N#Cc1nc(NCC(F)F)nc(Nc2cc(F)cc(F)c2)n1
inactive: all assays above

COc1ccc(CC2C(=O)NC(C)C(=O)N(C)C3Cc4ccc(cc4)Oc4cc(ccc4O)CC(C(=O)NC(C)C(=O)NC(C)C(=O)N2C)N(C)C3=O)cc1 (stereo not drawn)
inactive: all assays above

S=C1SCN(Cc2cccnc2)CN1Cc1cccnc1
inactive: all assays above

Cc1ccc(CCc2nnc(SCC(=O)Nc3cccc(Cl)c3)n2-c2ccccc2)o1
inactive: all assays above

COc1ccc(C(=O)CCS(=O)(=O)c2ccc(C)cc2)cc1OC
inactive: all assays above

C=C1C(=O)[C@@]23[C@H](O)C[C@@H]4C(C)(C)CC[C@H](O)[C@]4(C)[C@@H]2C[C@H](O)[C@@H]1[C@H]3O
inactive: all assays above

Cc1ccc(S(=O)(=O)N(C)C[C@H]2Oc3c(NC(=O)Nc4cccc5ccccc45)cccc3C(=O)N([C@@H](C)CO)C[C@@H]2C)cc1
inactive: all assays above

O=S(=O)(Nc1cccc(-c2cn3cccnc3n2)c1)c1ccc(Cl)cc1
inactive: all assays above

C=C1C(=O)[C@]23C[C@H]1CC[C@H]2[C@]1(C)[C@@H](OC(C)=O)CC[C@@](C)(C(=O)O)[C@H]1C[C@@H]3O
inactive: all assays above

O=C(Nc1ccccc1)Nc1cc(OCC(F)(F)F)cc(OCC(F)(F)F)c1
inactive: all assays above

C=CC[C@@H](CC(=O)N[C@H](CO)Cc1ccccc1)C(=O)N[C@H](COC(=O)[C@@H](CC=C)Cc1ccc(F)cc1)Cc1c[nH]c2ccccc12
inactive: all assays above

COCCN(CC(=O)NC1CCCCC1)C(=O)/C=C/C(=O)c1ccc(OC)cc1O
inactive: all assays above

CN1C(=O)/C(=C\C(=O)c2cccs2)c2ccccc21
inactive: all assays above

Oc1[nH]c2ccc(Br)cc2c1N=NC(=S)N1CCOCC1
inactive: all assays above

COc1cc(C2C3=C(COC3=O)OC(C)(C)Oc3cc4c(cc32)OCO4)cc(OC)c1OC (stereo not drawn)
inactive: all assays above

CNC(=O)c1cc(Oc2ccc(NC(=O)Nc3ccc(Cl)c(C(F)(F)F)c3)cc2)ccn1
inactive: all assays above

COC(=O)[C@@]12C[C@@H](CC(=O)N3CCN(C(=O)c4ccco4)CC3)C(=O)N(Cc3ccccc3)C1=CCC(C)(C)C2
inactive: all assays above

COC(=O)[C@]12CCCCC=C1N(Cc1cccc3ccccc13)C(=O)[C@H](CC(=O)N1CCN(C(=O)c3ccco3)CC1)C2
inactive: all assays above

CCCCCc1c(-c2ccccc2OC)ncn1CCc1ccccc1OC
inactive: all assays above

O=S(=O)(Nc1cc(Sc2ncn[nH]2)c(O)c2ccccc12)c1ccccc1
inactive: all assays above

O=C(Cn1ncc(Cl)c(Cl)c1=O)Nc1ccc2c(c1)OCO2
inactive: all assays above

CCN(CC)c1ccc2c(cc1=O)[C@@H](NC)CCc1cc(OC)c(OC)c(OC)c1-2
inactive: all assays above

Cn1c(=O)c([N+](=O)[O-])c(Cl)c2ccccc21
inactive: all assays above

COc1ccc([N+](=O)[O-])c(S(=O)(=O)c2ccccc2)n1
inactive: all assays above

CCCCCCN(C(=O)CCCN1C(=O)NC(c2ccc(-c3ccccc3)cc2)C(C(=O)OCc2ccccc2)=C1C)C(C)C(=O)NCCCC (stereo not drawn)
inactive: all assays above

CCCCn1c(=O)[nH]c(=O)c2c1nc(Cn1ncc(Cl)c(Cl)c1=O)n2CCC
inactive: all assays above

CCOC(=O)C1=CN(Cc2cccc(-c3cccnc3)c2)S(=O)(=O)N(C)C1C (stereo not drawn)
inactive: all assays above

Cn1nnnc1Sc1ncnc2scc(-c3ccc(Br)cc3)c12
inactive: all assays above

Cc1ccc(C(=O)c2cc([N+](=O)[O-])ccc2N2CCCCC2)c(C)c1
inactive: all assays above

COc1cccc(-c2nc(CS(=O)(=O)CC(=O)NCCCN3CC(C)CC(C)C3)c(C)o2)c1 (stereo not drawn)
inactive: all assays above

O=C(CCc1ccc(S(=O)(=O)NCc2ccccc2)cc1)NCc1cccnc1
inactive: all assays above

CC[C@]1(O)C[C@@H]2CN(CCc3c([nH]c4ccccc34)[C@@](C(=O)OC)(c3cc4c(cc3OC)N(C)[C@H]3[C@@](O)(C(=O)OC)[C@H](OC(C)=O)[C@]5(CC)C=CCN6CC[C@]43[C@@H]65)C2)C1
inactive: all assays above

CC(C1CC1)N(Cc1ccccc1)C(=S)Nc1cccc(C(F)(F)F)c1 (stereo not drawn)
inactive: all assays above

CC(=O)Nc1ccc(NC(=O)c2nc(S(=O)(=O)Cc3ccccc3)ncc2Cl)cc1
inactive: all assays above

C[n+]1c2n(c3ccccc31)N=C(c1cc(C(C)(C)C)c(O)c(C(C)(C)C)c1)CS2
inactive: all assays above

O=C(Nc1cc(S(=O)(=O)N2CCCCC2)ccc1Cl)c1ccccc1NS(=O)(=O)c1ccc(F)cc1
inactive: all assays above

COc1cccc2c1C(=O)c1c(O)c3c(c(O)c1C2=O)C[C@](O)(C(C)=O)C[C@H]3O[C@@H]1C[C@@H](N)[C@@H](O)[C@@H](C)O1
inactive: all assays above

O=[N+]([O-])c1cc2c(ccc3occc32)o1
inactive: all assays above

COc1ccc(OC)c2sc(N(CCCN(C)C)C(=O)CCS(=O)(=O)c3ccccc3)nc12
inactive: all assays above

O=C(COC(=O)c1ccco1)Nc1cccc(S(=O)(=O)N2CCOCC2)c1
inactive: all assays above

CCCCCc1cc(=O)oc2c(C(CCN3CCCCC3)c3ccc4c(c3)OCO4)c(OC)cc(OC)c12 (stereo not drawn)
inactive: all assays above

Oc1ccc(C[C@H]2CNC(=S)N2CC2CCCN2C[C@H](Cc2ccc(O)cc2)N2C[C@H](Cc3ccc(O)cc3)N(CC3CCCCC3)C2=S)cc1 (stereo partly drawn)
inactive: all assays above

COc1cccc2c1C(=O)c1c(O)c3c(c(O)c1C2=O)CC(O)(C(C)=NNC(=O)c1ccc(Cl)c(Cl)c1)CC3OC1CC(N)C(O)C(C)O1 (stereo not drawn)
inactive: all assays above

COc1ccc(S(=O)(=O)N(C)C[C@H]2Oc3ccc(NC(=O)Nc4ccc(C(F)(F)F)cc4)cc3C(=O)N([C@H](C)CO)C[C@@H]2C)cc1
inactive: all assays above

COc1cc(C(=O)NCC(c2cccs2)N2CCOCC2)ccc1OCc1ccc(Cl)cc1 (stereo not drawn)
inactive: all assays above

COC1C(CO)OC(n2c3c(Cl)cccc3c3c4c(c5c6cccc(Cl)c6[nH]c5c32)C(=O)NC4=O)C(O)C1O (stereo not drawn)
inactive: all assays above

CCCCn1c(N)c(N(CCC(C)C)C(=O)COC(=O)c2ccc([N+](=O)[O-])s2)c(=O)[nH]c1=O
inactive: all assays above

COc1cc2c(c(OC)c1OC)-c1ccc(OC)c(=O)cc1C(NC(C)=O)CC2 (stereo not drawn)
inactive: all assays above

CCN(CC)S(=O)(=O)c1cc(OC)ccc1N=Nc1ccc(O)c2ncccc12
inactive: all assays above

O=C(c1ccco1)N1N=C(c2ccc(Br)cc2)CC1(O)C(F)(F)F (stereo not drawn)
inactive: all assays above

Cn1nnnc1Sc1ncnc2scc(-c3ccc[nH]3)c12
inactive: all assays above

C[C@H](NC(=O)c1ccco1)C(=O)Nc1cccc([N+](=O)[O-])c1
inactive: all assays above
